Compound activity deposited in PubChem BioAssay by National Center for Advancing Translational Sciences (NCATS).
Compounds with a hit are over-represented: about 9.2% of the library has one in this group of screens.
ELG1 DNA repair – ELG1-dependent DNA repair inhibition; actives 2.3% (n = 330,000); Potency, µM (top dose mostly 46.1 µM), for inactives: at the top dose activity change, negative = inhibition, actives largely listed as inhibitors; AID 504467; HEK293T ELG1-luciferase reporter, luminescence, 16 h; DNA damage induced by 5-fluorouridine; further: on the % scale 0 is the no-effect control and ±100 the full control effect; nearly all actives have a fitted effect of over 55% in size
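Overnight (16 hr) co-exposure of 2,000 cells/well to 5-fluorouridine and compound at 37 °C preceded detection. Luciferase was quantified via ONE-Glo luminescence; loss of signal denotes inhibition.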
NPC1 prom act – NPC1 promoter activation. AID 485313. Potency, µM (titrated, usually from 9.22 µM), for the others: top-dose activation, most hits filed as activators. Huh7 NPC1 promoter luciferase reporter, 24 h. actives 2.4% (n = 320,000); further: % of control where 0% means no effect; nearly all actives have a fitted effect of over 60% in size
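Luciferase expression driven by the NPC1 promoter was measured in stably transfected Huh7 cells after a 24 h compound incubation, using a luciferase reagent and a luminescence read.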
ELG1 genotox – inducers of genotoxicity in HEK293T ELG1-luciferase cells; Potency, µM (top dose mostly 46 µM), inactives show top-dose activity change, positive = activation, most hits filed as activators; actives 1.3% (n = 330,000); AID 504466; HEK293T ELG1-luciferase reporter, luminescence, 16 h; further: % of control where 0% means no effect; nearly all actives have a fitted effect of over 60% in size
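16 hr compound incubation (37 °C, 5% CO2) of HEK293T cells carrying luciferase-tagged ELG1; luciferase then measured by ONE-Glo luminescence after 30 min at RT.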
SMN2 splice enh – enhancers of SMN2 splice variant expression | actives 2.8% (n = 210,000) | Potency, µM (series often up to 46.1 µM), without a hit: top-dose activity change, positive = activation, most hits filed as activators | AID 1458 | HEK293 SMN2-luciferase splicing reporter, luminescence, 30-36 h; further: % of control where 0% means no effect; nearly all actives have a fitted effect of over 55% in size
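HEK293 cells carry an SMN2 […]–luciferase reporter in which exon 7 inclusion puts luciferase in frame. Cells were plated 10-12 h before compound addition, then incubated 30-36 h at 37C. ONE-Glo luminescence was read; sodium butyrate at 4.5 mM final served as control.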
FLuc counter – counter-screen for miR-21 project: firefly luciferase inhibitors or activators; purified FLuc, Km substrates, luminescence inhibition; Potency, µM (titrated, usually from 57.5 µM), for inactives: at the top dose activity change, negative = inhibition, hits mostly inhibitors; actives 6.9% (n = 360,000); AID 588342;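 further: plate controls were vehicle for no effect and reference inhibitor for full effect; nearly all actives have a fitted effect of over 55% in size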
Target sequence (P08659 whole entry, looked up): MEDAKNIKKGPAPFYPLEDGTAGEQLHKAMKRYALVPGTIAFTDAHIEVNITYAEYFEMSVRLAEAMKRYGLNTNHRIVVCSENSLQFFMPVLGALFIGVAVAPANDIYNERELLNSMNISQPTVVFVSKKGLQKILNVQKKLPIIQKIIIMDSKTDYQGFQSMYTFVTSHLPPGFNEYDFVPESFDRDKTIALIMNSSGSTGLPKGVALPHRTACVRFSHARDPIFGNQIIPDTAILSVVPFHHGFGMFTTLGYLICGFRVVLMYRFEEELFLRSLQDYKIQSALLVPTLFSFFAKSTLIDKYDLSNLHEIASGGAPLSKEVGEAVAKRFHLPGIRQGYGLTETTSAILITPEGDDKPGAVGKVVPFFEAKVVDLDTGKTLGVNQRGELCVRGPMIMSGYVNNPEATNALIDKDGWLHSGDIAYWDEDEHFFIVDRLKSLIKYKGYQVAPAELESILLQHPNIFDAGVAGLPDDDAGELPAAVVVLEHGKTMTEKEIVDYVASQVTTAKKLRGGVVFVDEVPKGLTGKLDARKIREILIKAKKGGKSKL
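Biochemical qHTS of compounds, final roughly 60 µM downward over six points, against 10 nM purified firefly luciferase using Km concentrations of substrates (10 uM D-luciferin, 10 uM ATP) in Tris acetate pH 7.5 buffer; luminescence output.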
Rab9 promoter act – activates the Rab9 promoter | Huh7 Rab9 promoter-luciferase reporter, luminescence, 24 h | Potency, µM (highest dose often 9.22 µM), without a hit: top-dose activation, negative = inhibition, usual class: activators | actives 2.8% (n = 320,000) | AID 485297; further: % of control where 0% means no effect; nearly all actives have a fitted effect of over 60% in size
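Cells were plated at 1500 per well in reduced-serum medium with 10% FBS and left 2 h. Compound in DMSO was then added for 24 h at 37 °C. Reporter signal was read by luminescence after 10 min with luciferase detection reagent.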
Active calls of the source: *; ? = inconclusive; nt = no result shown; [ ] = dose if it differs, or a comment. The call rests on the fitted dose curve; in most records, active means well fitted curve in the direction sought with a large enough effect; inconclusive means small, poorly fitted or top-dose-only effect, or another doubt; inactive means no such curve, though single readings can be large; an effect the other way counts as inactive or inconclusive. Potency means the concentration at half of the fitted maximal effect.

SMILES	ELG1 DNA repair	NPC1 prom act	ELG1 genotox	SMN2 splice enh	FLuc counter	Rab9 promoter act
O=C(O)/C=C\c1c2ccc(=O)c(O)c-2oc2c(O)c(O)ccc12	nt	nt	nt	-7.5%[9.22 µM]	nt	nt
Cc1ccc(S(=O)(=O)N2CCCCC2)cc1NC(=O)COC(=O)C1=COCCO1	8.6%	-5.7%	-1.4%	nt	-0.5%	1.6%
O=C(Nc1ccc(SC(F)F)cc1)c1ccc2nccnc2c1	?	?	-0.1%	-5.6%	10.7µM*	22.6%
CCCCC/C=C\C/C=C\CC1OC1C/C=C\CCCC(=O)O (centres undefined)	nt	nt	nt	-2.3%	nt	nt
CN1CCN(c2ccc(NC(=O)N3CCc4ccccc43)cc2)CC1	?	0.316µM*	0.461µM*	nt	0.757µM*	0.112µM*
CCOC(=O)c1c(NC(=O)CSc2nc(-c3ccc(OC)cc3)cc(C(F)(F)F)n2)sc(C)c1C	nt	nt	nt	-3.2%	-1.6%	nt
C=CCc1ccccc1OCC(O)CN1C(=O)c2ccccc2C1=O (centres undefined)	2.1%	-3.1%	-1.5%	nt	-12.1%	3.5%
COc1ccc(NC(=S)c2ccncc2)cc1	0.3%	-2.5%	-0.2%	-49.8%	0.4%	-10.8%
NCCNS(=O)(=O)c1ccc(N)cc1	nt	nt	nt	-8.5%[9.22 µM]	nt	nt
COc1ccc(OC)c(N/C=C/C(=O)c2ccc(OC)c(OC)c2)c1	-13.5%	2.3%	?	nt	19µM*	4.1%
COc1cc(/C=N/NC(=O)Nc2ccccc2)ccc1OC(C)=O	?	27.9%	?	?	10.7µM*	?
Cc1cc(C)c2nc(N(CCCN(C)C)C(=O)C3=COCCO3)sc2c1	23.1%	-5.3%	10.7%	nt	2.8%	3.0%
COc1cc2c(cc1NC(=O)C(C)Sc1cccc[n+]1[O-])oc1ccccc12 (centres undefined)	?	?	14.0%	10µM*	?	?
Cc1csc(NC(=O)CSc2nnc(-c3ccoc3C)o2)n1	?	?	9.1%	11.2µM*	-3.0%	?
O=C(c1csc(Nc2cccc3ccccc23)n1)N1CCCC1	4.2%	0.8%	-4.6%	nt	-10.8%	0.1%
CCOC(=O)c1cccc(NC(=O)c2ccc(NC(=O)c3ccco3)cc2)c1	?	-1.1%	3.8%	nt	0.0%	3.4%
CC(C)Sc1nnc(Nc2ccccc2)s1	?	3.98µM*	?	28.1%	15.1µM*	2µM*
COc1ccc(/C=C2\SC(=S)N(CCCC(=O)N3CCCCC3CCO)C2=O)cc1 (centres undefined)	?	-16.7%	-13.6%	nt	16.9µM*	-12.5%
Cc1ccnc(NC(=O)c2ccc(Cl)s2)c1	?	3.16µM*	?	nt	7.57µM*	1.58µM*
O=C(Nc1ccc(N2CCN(C(=O)c3cccs3)CC2)cc1)c1ccccc1F	?	-19.7%	-8.5%	nt	-4.0%	-6.2%
Brc1ccc(CN2CCc3nc(Nc4ccccc4)ncc3C2)s1	nt	nt	nt	nt	-17.1%	nt
O=C(Cc1ccccc1)NC(=S)Nc1ccc(OC(F)F)cc1	15.4%	10.6%	18.0%	nt	?	8.2%
O=C(OCc1nnc(-c2ccccc2)o1)c1ccccc1	8.5%	0.7%	1.4%	9.3%	15.1µM*	15.3%
Cc1c(NC(=O)c2cccc(NC(=O)COc3cccc(Br)c3)c2)c(=O)n(-c2ccccc2)n1C	23.1µM*	nt	-11.1%	nt	nt	nt
Cc1c(/C=N/NC(=O)c2cccs2)c2ccccc2n1Cc1ccccc1Cl	0.5%	17.4%	-2.3%	nt	8.49µM*	21.3%
SMILES	ELG1 DNA repair	NPC1 prom act	ELG1 genotox	SMN2 splice enh	FLuc counter	Rab9 promoter act
COCCn1c(COc2ccc(OC)cc2)nc2ccccc21	?	18.1%	6.4%	17.2%	-4.1%[2.3 µM]	?
CCC(=O)N(Cc1cc(=O)[nH]c2ccccc12)c1ccc(OC)cc1	-15.4%	0.7%	-0.5%	nt	0.6%	0.5%
COc1ccc(C(=S)Nc2ccc(C)cc2)cc1	?	2µM*	29.2%	17.8µM*	2.39µM*	2.82µM*
Cc1cnn(-c2nc(-c3ccccc3)cc(-c3ccccc3)n2)c1	20.6µM*	-10.2%	-9.7%	nt	1.1%	-9.3%
N.N.N.N.N.N.N.N.N.N.N.N.N.N.O.O.[Ru+4].[Ru+5].[Ru+5]	nt	-11.6%[46.1 µM]	nt	nt	nt	-11.0%[46.1 µM]
C(=N\Nc1nncc2ccccc12)/c1ccccn1	?	?	0.366µM*	nt	1.69µM*	?
CC(=O)N1CCC[C@@]2(CCN(c3ccncc3)C2)C1	nt	nt	nt	-14.3%	nt	nt
CS(=O)(=O)Nc1cccc(C2=NN(C(=O)c3ccccc3)C(c3cccs3)C2)c1 (centres undefined)	?	1.4%	-12.0%	nt	-1.4%	-0.7%
NC(=O)c1ccsc1NC(=O)CSc1ccccc1F	?	?	10µM*	?	21.3µM*	?
Cc1ccc(C(=O)ON=C2CCN(c3ccc([N+](=O)[O-])cc3)CC2)cc1	-2.6%	0.1%	-1.0%	-5.5%	10.7µM*	6.5%
O=C(NCc1cccnc1)c1cc(-c2ccccc2)on1	?	28.6%	20.6µM*	15.8µM*	?	?
CCCNC(=O)Cn1nc(-c2ccc(F)cc2)c2cnc3ccc(F)cc3c21	nt	nt	nt	nt	-1.5%	nt
O=C(NCCC1=CCCCC1)c1ccc(F)cc1	?	0.398µM*	?	7.08µM*	2.13µM*	0.447µM*
Cc1cccc2cc(CN(Cc3ccco3)C(c3nnnn3CCc3ccccc3)C(C)C)c(=O)[nH]c12 (centres undefined)	9.2µM*	-4.8%	-10.5%	-10.8%	-0.2%	-5.5%
Cn1c(=O)c2c(nc(N/N=C/c3cccnc3)n2Cc2ccc(F)cc2)n(C)c1=O	2.3%	-3.2%	1.1%	nt	-0.2%	-0.2%
CCOc1ccc(NC(=O)Nc2ccc(Cc3ccncc3)cc2)cc1	-10.9%	1.1%	-0.8%	nt	0.2%	0.5%
Cc1ccc(NC(=O)C2C3CCCCC32)cc1[N+](=O)[O-] (centres undefined)	?	?	?	nt	12µM*	?
COc1ccc(-c2cnn3c(C)cc(C)nc23)cc1OC	nt	nt	nt	nt	1.9%	nt
Cc1c(C(=O)NC2CC2)oc2ccccc12	?	-3.9%	1.7%	nt	?	-1.6%
O=C(O)CCn1cnc2onc(-c3ccccc3Cl)c2c1=O	nt	nt	nt	-8.2%	-14.5%	nt
Cc1ccc(NC(=O)CSc2nncc3ccccc23)cc1	0.0%	-6.2%	-0.5%	nt	-24.7%	2.9%
CC(=O)Cc1nsc(Nc2ccc(Cl)cc2)n1	?	?	?	19.2%	?	?
